Experimental data taken from PubChem BioAssay AID1159580 (chemical genetic matrix, 2015).
In all, about 5,500 compounds went through this assay and about 2,000 (36%) were called active. Not shown: some 18% with an inconclusive outcome. Rule as the data show it: active = normalized growth mostly below about 0.91 (no sharp cut-off); inconclusive = no clear call, values can overlap the other calls; inactive = mostly above about 0.92. Some of the results follow.

Assay: chemical genetic growth profiling, strain panel (AID 1159580);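 also: tested at 20 µM; growth read once vehicle control cultures reached saturation at 30 °C; 1 = growth at the plate median or of vehicle wells; lower values mean less growth of the strain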
Details: S. cerevisiae deletion strains, growth OD

Measured: normalized growth

C/C=C\C1=C(C(=O)O)N2C(=O)C(NC(=O)C(N)c3ccc(O)cc3)C2SC1 (centres undefined)
inactive: locus YAL021C, strain ccr4, active compounds read low 0.983 | locus YAL026C, strain drs2, active compounds read low 1.01 | locus YAL030W, strain snc1, active compounds read low 1 | locus YBL061C, strain skt5, active compounds read low 1.02 | locus YBR009C, strain hhf1, active compounds read low 1.01 | locus YBR023C, strain chs3, active compounds read low 1.01 | locus YBR171W, strain sec66, active compounds read low 1.01 | locus YBR231C, strain swc5, active compounds read low 1.01 | locus YBR279W, strain paf1, active compounds read low 1 | locus YCL011C, strain gbp2, active compounds read low 1 | locus YCL016C, strain dcc1, active compounds read low 1 | locus YCL061C, strain MRC1, active compounds read low 1 | locus YCL069W, strain vba3, active compounds read low 1.01 | locus YCR088W, strain abp1, active compounds read low 1.01 | locus YDL005C, strain med2, active compounds read low 1 | locus YDL040C, strain nat1, active compounds read low 1.01 | locus YDR001C, strain nth1, active compounds read low 1.01 | locus YDR069C, strain doa4, active compounds read low 0.995 | locus YDR137W, strain rgp1, active compounds read low 1.01 | locus YDR159W, strain sac3, active compounds read low 0.987 | locus YDR195W, strain ref2 0.978 | locus YDR297W, strain sur2, active compounds read low 1 | locus YDR334W, strain swr1, active compounds read low 1.01 | locus YDR335W, strain msn5, active compounds read low 1.01 | locus YDR392W, strain spt3, active compounds read low 0.991 | locus YEL003W, strain gim4, active compounds read low 1 | locus YEL037C, strain rad23, active compounds read low 1.01 | locus YEL061C, strain CIN8 (second series), active compounds read low 1 | locus YER015W, strain faa2, active compounds read low 1 | locus YER016W, strain bim1, active compounds read low 1.01 | locus YER111C, strain swi4, active compounds read low 0.996 | locus YER155C, strain BEM2 (second series), active compounds read low 1.01 | locus YFR010W, strain ubp6, active compounds read low 1.02 | locus YGL167C, strain pmr1, active compounds read low 1.01 | locus YGL173C, strain kem1, active compounds read low 1 | locus YGL227W, strain vid30, active compounds read low 1.01 | locus YGL240W, strain doc1, active compounds read low 0.988 | locus YGL253W, strain hxk2, active compounds read low 1.01 | locus YHR013C, strain ard1, active compounds read low 0.997 | locus YHR027C, strain rpn1, active compounds read low 0.993 | locus YHR030C, strain SLT2, active compounds read low 1.02 | locus YHR079C, strain IRE1, active compounds read low 1.04 | locus YHR142W, strain chs7, active compounds read low 1.03 | locus YJL092W, strain hpr5, active compounds read low 1.01 | locus YJL095W, strain BCK1 (second series), active compounds read low 0.998 | locus YJL095W, strain BCK1, active compounds read low 0.997 | locus YJL115W, strain asf1, active compounds read low 0.999 | locus YJL129C, strain trk1, active compounds read low 1.02 | locus YJL154C, strain vps35, active compounds read low 1.01 | locus YJL164C, strain tpk1, active compounds read low 1.02 | locus YJL166W, strain qcr8, active compounds read low 1 | locus YJR066W, strain TOR1, active compounds read low 0.982 | locus YKL160W, strain elf1, active compounds read low 1 | locus YKR026C, strain gcn3, active compounds read low 1 | locus YKR091W, strain srl3, active compounds read low 1 | locus YLL001W, strain dnm1, active compounds read low 1.01 | locus YLL026W, active compounds read low 0.999 | locus YLL041C, strain sdh2, active compounds read low 1.03 | locus YLR027C, strain aat2, active compounds read low 1.01 | locus YLR113W, strain HOG1, active compounds read low 0.957 | locus YLR221C, strain rsa3, active compounds read low 1 | locus YLR258W, strain gsy2, active compounds read low 1.02 | locus YLR262C, strain YPT6 (second series), active compounds read low 1.01 | locus YLR320W, strain mms22, active compounds read low 1.02 | locus YLR342W, strain FKS1, active compounds read low 1 | locus YLR357W, strain rsc2, active compounds read low 1.01 | locus YLR370C, strain arc18, active compounds read low 1.02 | locus YLR384C, strain iki3, active compounds read low 1.02 | locus YML120C, strain ndi1, active compounds read low 1.02 | locus YMR058W, strain fet3, active compounds read low 1.01 | locus YMR125W, strain sto1, active compounds read low 1.02 | locus YMR129W, active compounds read low 1.01 | locus YMR205C, strain PFK2, active compounds read low 1.02 | locus YMR231W, strain pep5, active compounds read low 1 | locus YNL071W, strain lat1, active compounds read low 1.01 | locus YNL183C, strain NPR1, active compounds read low 0.959 | locus YNL209W, strain ssb2, active compounds read low 0.997 | locus YNL248C, strain rpa49, active compounds read low 1.02 | locus YNL322C, strain KRE1 (second series), active compounds read low 0.994 | locus YNR049C, strain mso1, active compounds read low 1.03 | locus YOR001W, strain rrp6, active compounds read low 1.02 | locus YOR070C, strain gyp1, active compounds read low 1.01 | locus YOR080W, strain dia2, active compounds read low 1.01 | locus YOR083W, strain WHI5, active compounds read low 1.01 | locus YOR106W, strain vam3, active compounds read low 0.997 | locus YOR231W, strain MKK1, active compounds read low 1.01 | locus YOR265W, strain rbl2, active compounds read low 1.02 | locus YOR270C, strain vph1, active compounds read low 1.04 | locus YOR290C, strain snf2, active compounds read low 1 | locus YPL051W, strain arl3, active compounds read low 1.01 | locus YPL078C, strain atp4, active compounds read low 1.02 | locus YPL106C, strain sse1, active compounds read low 1 | locus YPL240C, strain hsp82, active compounds read low 1.01 | locus YPL256C, strain CLN2, active compounds read low 1.04
